Bioassay records from PubChem BioAssay.
Calb FLC – C. albicans growth inhibition with fluconazole, primary screen, CaCi-2 strain, Alamar Blue fluorescence | C. albicans CaCi-2 (fluconazole-resistant clinical isolate) + fluconazole, 48 h | growth inhibition, % (concentration not given with the values) | 300,000 compounds, 0.57% hits | AID 1979, 2009;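 active = growth inhibition above about 58% in most replicates, limit read from the data, passing the limit was not always enough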;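 note: all wells also contain fluconazole at 8 µg/ml as a sub-toxic cotreatment; 0% = median of DMSO wells and 100% = median of geldanamycin control wells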
TIM10 inh – growth inhibitors of isogenic TIM10 control yeast, primary screen, counter-screen for tim10-1 yeast inhibitor project, luminescence, uHTS; S. cerevisiae TIM10 strain growth, BacTiter-Glo luminescence, 24 h; inhibition, % at 10 µM; 330,000 compounds, 1.4% hits;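 active = inhibition of 40% or more at the single tested concentration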;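 note: wild-type TIM10 isogenic control strain grown at permissive 25 °C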
tim23-1 inh – growth inhibitors of tim23-1 mutant yeast, primary screen, luminescence, uHTS. S. cerevisiae tim23-1 growth, BacTiter-Glo luminescence, 24 h. inhibition, % at 20 µM. 330,000 compounds, 1.3% hits. AID 463212, 2010;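 active = growth inhibition of the mutant yeast at or above 50%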;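 note: temperature-sensitive mutant grown at 25 °C; plate controls were DMSO-treated mutant yeast for no effect and medium wells lacking yeast for full effect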
SKKanGAS inh – S. pyogenes SKKanGAS growth inhibitors in kanamycin, primary screen, streptokinase expression inhibitor project, SKKanGAS strain, BacTiter-Glo luminescence | inhibition, % at 7.5 µM | 300,000 compounds, 1.3% hits | 6 h | AID 1662, 2009;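 active = mean replicate score, as percent of positive control median, at least 50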;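 note: strain carries kanamycin resistance gene driven by streptokinase promoter and grows in 40 µg/ml kanamycin; loss of luminescence reflects streptokinase promoter inhibition or plain growth inhibition; 0% = median of DMSO wells and 100% = positive control at its reference dose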
PfHsp90 yeast 2 – growth inhibition of PfHsp90-expressing yeast, primary screen, antimalarial PfHsp90 inhibitor project, S. cerevisiae, BacTiter-Glo luminescence, single point, set 2. BacTiter-Glo ATP, 48 h; yeast lacking PDR1 and PDR3 efflux regulators. inhibition, % at 9.4 µM. 310,000 compounds, 0.32% hits;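 active = every replicate shows inhibition above about 80%, whatever the replicate mean, limit read from the data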;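 note: 0% = DMSO neutral controls and 100% = 20 µM radicicol positive controls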
tim10-1 inh – growth inhibitors of tim10-1 mutant yeast, primary screen, luminescence, uHTS. 330,000 compounds, 2.2% hits. inhibition, % at 20 µM. AID 463190, 2010. S. cerevisiae tim10-1 ts strain growth, BacTiter-Glo, 24 h;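 active = inhibition of at least 40%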;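 note: mutant grown at 25 °C; 0% = DMSO wells with yeast and 100% = wells holding no yeast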
tim10-1 conf – growth inhibitors of tim10-1 mutant yeast, confirmation, single concentration, luminescence, S. cerevisiae | inhibition, % at 20 µM | shares compounds with tim10-1 inh | 7,400 compounds, 56% hits | S. cerevisiae tim10-1 ts strain growth, BacTiter-Glo, 24 h | AID 463213, 2010;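 active = inhibition of yeast growth at or above a set limit in either of two repeat tests at 20 µM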;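 note: tim10-1 mutant grown at permissive 25 °C to find synthetic lethal compounds; 0% = DMSO yeast wells and 100% = medium wells without yeast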
An asterisk follows results filed as active; ? = inconclusive; . = no result given. Hits are enriched below; roughly 4.7% of the tested compounds scored in any of these assays.

SMILES	Calb FLC	TIM10 inh	tim23-1 inh	SKKanGAS inh	PfHsp90 yeast 2	tim10-1 inh	tim10-1 conf
O=C1OCCN1C(=O)[C@H]1[C@H](c2ccccc2)C(c2ccccc2)=NN1c1ccc(Br)cc1	.	12	42	.	0	26	.
CCc1ccc(-c2ccc3nnc(SC)n3n2)cc1	-1	17	42	12	-40	56*	18
c1csc(-c2nc3ccccn3c2NC2CCCCC2)c1	-28	31	27	1	3	48*	33*
Cc1ccc(SCC2(O)CCN(S(=O)(=O)c3ccc(Cl)cc3)CC2)cc1	35	31	26	0	.	41*	25
Cc1ccc(S(=O)(=O)N2CCC[C@H]2C(=O)OC(C)C(=O)Nc2ncc(Cl)cc2Cl)cc1 (stereo not given in full)	7	14	6	-3	3	41*	22
O=C(NCCc1nnc2ccc(NCCCN3CCOCC3)nn12)c1ccccc1	1	6	-10	0	13	-1	.
O=C(OCc1ccccc1)N1CCCC1/C=C/CN1CCOCC1 (stereo not given)	-2	10	8	-10	10	11	.
CNC(=O)NC(=O)C(OC(=O)Cc1cccc(C(F)(F)F)c1)c1ccccc1 (stereo not given)	7	-13	4	-2	4	-9	.
Oc1ccc(Nc2ncnc3c2oc2ccccc23)cc1	4	8	25	10	-38	-11	.
COc1ccc(C2c3cc(OC)c(OC)cc3CC3C(=O)OCC32)cc1OC (stereo not given)	.	.	.	.	-3	.	.
CN1CCN(c2nc(-c3cccnc3)nc3scc(-c4ccccc4)c23)CC1	-29	10	16	-5	-19	11	.
CC[C@@H]1CC=C[C@H]2[C@H]1C(=O)N(Cc1ccccc1)[C@H]2c1ccc(OC)c(Cl)c1	-10	36	38	59*	-16	43*	29
Cc1[nH]n(-c2ccccc2)c(=O)c1C(c1ccccc1[N+](=O)[O-])C(C#N)C#N (stereo not given)	1	31	43	14	-10	44*	33*
c1ccc(NC2=NCCN2CCCC2CCCCC2)cc1	.	4	0	.	-7	-15	.
CN1CCCC(CC2Oc3ccccc3Sc3ccccc32)C1 (stereo not given)	-31	19	4	-5	21	40*	20
Cc1nc2ccccc2c(=O)n1-c1ccc(F)c(NS(=O)(=O)c2ccccc2F)c1	33	0	1	15	-9	6	.
CCc1ccc(N2CC(C(=O)Nc3cccc(C(=O)NC4CC4)c3)CC2=O)cc1 (stereo not given)	.	3	1	.	-8	15	.
Fc1ccccc1CNCC1CCCO1 (stereo not given)	10	5	3	-3	-5	-15	.
O=C(c1cc2ccccc2oc1=O)N(Cc1cccs1)Cc1cccs1	-2	15	26	5	35	42*	14
CC(C)NC(=O)c1cnc(Sc2ncc(C(F)(F)F)cc2Cl)n1C	-3	3	14	-1	-3	11	.
CN(Cc1ccccc1)C(=O)COC(=O)CCC(=O)c1ccc(F)cc1	.	-7	9	.	-9	7	.
CCOC(=O)c1oc2ccc(CNC3CCCCC3)c(Cl)c2c1C	-38	19	20	4	-5	41*	18
Cc1ccccc1N=C1NN=C(c2ccccc2F)CS1	-11	6	15	11	-8	42*	22
Cc1cccc(CSCCNC(=O)CSCc2ccc([N+](=O)[O-])cc2)c1	-18	20	30	0	-9	46*	28
CN(CCCS(=O)(=O)[O-])c1ccc(/C=C/c2ccc3ccccc3[n+]2C)cc1	-6	8	39	6	-10	43*	5
CSC1=NC(C)(C)C=C(/C=C/c2ccc(Cl)cc2)N1	?	18	30	3	7	43*	28
